Results taken from publication PMC7862700, “An all-to-all approach to the identification of sequence-specific readers for epigenetic DNA modifications on cytosine”.

What was measured:
Experiment in all cases: DAPPL (digital affinity profiling via proximity ligation, sequencing); 10 mM Tris-HCl pH 7.5, 50 mM NaCl, 1 mM DTT, 4% glycerol, room temperature, 30 min; GST-TFs on glutathione beads, 16-mer random dsDNA library, 0.1% formaldehyde crosslink after washing; high values mean tight binding
Details in all cases: protein: recombinant; tags: N-terminal GST; dsDNA, one strand shown
ETV2 = biological target: T1, ETV2 (Homo sapiens, UniProt O00321 1-342)
T1 sequence: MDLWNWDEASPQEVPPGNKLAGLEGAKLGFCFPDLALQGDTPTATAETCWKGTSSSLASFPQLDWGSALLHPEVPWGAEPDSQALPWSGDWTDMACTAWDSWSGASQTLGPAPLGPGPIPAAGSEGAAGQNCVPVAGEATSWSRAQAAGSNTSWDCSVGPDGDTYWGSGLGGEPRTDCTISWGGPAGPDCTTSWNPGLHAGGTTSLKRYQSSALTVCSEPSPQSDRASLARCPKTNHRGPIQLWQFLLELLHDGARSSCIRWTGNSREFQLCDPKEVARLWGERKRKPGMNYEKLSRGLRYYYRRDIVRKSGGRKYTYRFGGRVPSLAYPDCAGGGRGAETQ
In short: (§1)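 Pools were built from human transcription factors expressed in yeast as GST fusions, captured on glutathione beads and DNA-barcoded, along with a tag-only sample. Incubation with 200 nmole of a 16-mer random double-stranded DNA library lasted 30 min at room temperature in Tris/NaCl/DTT/glycerol buffer, and was followed by washing, 0.1% formaldehyde crosslinking, proximity ligation, PCR amplification and Illumina NextSeq500 sequencing. Binding signal is the quotient of each hexamer's read frequency for a factor and its frequency for the tag-only sample.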

ELF3 = biological target: T2, ELF3 (Homo sapiens, UniProt P78545 1-371)
T2 sequence: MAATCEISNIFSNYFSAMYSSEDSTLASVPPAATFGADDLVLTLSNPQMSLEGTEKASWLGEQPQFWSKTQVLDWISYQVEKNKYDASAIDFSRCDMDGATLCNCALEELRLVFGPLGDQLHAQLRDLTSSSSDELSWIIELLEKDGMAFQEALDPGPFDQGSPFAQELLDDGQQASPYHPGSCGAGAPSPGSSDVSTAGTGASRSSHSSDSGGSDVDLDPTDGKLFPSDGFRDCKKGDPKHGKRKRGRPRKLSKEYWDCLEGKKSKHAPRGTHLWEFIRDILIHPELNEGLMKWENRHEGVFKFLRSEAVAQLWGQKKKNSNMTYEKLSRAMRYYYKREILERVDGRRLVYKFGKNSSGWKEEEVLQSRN
In short: as §1

ETV1 = ETV1 (Homo sapiens, UniProt P50549 1-477)
In short: as §1

ERF = biological target: T3, ERF (Homo sapiens, UniProt P50548 1-548)
T3 sequence: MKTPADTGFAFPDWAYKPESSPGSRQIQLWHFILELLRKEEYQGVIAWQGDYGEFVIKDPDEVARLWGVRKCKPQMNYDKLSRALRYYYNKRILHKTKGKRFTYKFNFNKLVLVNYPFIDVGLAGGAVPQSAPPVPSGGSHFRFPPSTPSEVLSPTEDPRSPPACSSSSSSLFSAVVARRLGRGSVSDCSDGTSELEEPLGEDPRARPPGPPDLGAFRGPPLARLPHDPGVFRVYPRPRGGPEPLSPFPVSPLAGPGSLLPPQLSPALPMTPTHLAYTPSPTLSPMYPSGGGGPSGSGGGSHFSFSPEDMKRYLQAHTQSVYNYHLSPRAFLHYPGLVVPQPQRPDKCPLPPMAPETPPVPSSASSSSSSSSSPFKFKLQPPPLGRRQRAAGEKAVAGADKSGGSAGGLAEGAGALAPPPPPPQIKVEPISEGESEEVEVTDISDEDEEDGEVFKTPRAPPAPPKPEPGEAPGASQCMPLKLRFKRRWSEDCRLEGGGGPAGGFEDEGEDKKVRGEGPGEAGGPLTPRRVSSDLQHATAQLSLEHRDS
In short: as §1

ETV3L = biological target: T4, ETV3L (Homo sapiens, UniProt Q6ZN32 1-361)
T4 sequence: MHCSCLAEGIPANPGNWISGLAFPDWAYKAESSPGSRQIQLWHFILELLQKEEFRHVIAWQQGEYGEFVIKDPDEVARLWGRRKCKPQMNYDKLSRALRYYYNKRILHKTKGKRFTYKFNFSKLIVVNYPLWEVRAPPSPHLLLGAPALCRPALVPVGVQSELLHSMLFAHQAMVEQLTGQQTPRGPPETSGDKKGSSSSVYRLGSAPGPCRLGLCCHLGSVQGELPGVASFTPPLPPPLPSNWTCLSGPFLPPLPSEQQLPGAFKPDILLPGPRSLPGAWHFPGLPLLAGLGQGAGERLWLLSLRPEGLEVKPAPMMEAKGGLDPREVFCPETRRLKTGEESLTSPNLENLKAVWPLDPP
In short: as §1

ETS2 = biological target: T5, ETS2 (Homo sapiens, UniProt P15036 1-469)
T5 sequence: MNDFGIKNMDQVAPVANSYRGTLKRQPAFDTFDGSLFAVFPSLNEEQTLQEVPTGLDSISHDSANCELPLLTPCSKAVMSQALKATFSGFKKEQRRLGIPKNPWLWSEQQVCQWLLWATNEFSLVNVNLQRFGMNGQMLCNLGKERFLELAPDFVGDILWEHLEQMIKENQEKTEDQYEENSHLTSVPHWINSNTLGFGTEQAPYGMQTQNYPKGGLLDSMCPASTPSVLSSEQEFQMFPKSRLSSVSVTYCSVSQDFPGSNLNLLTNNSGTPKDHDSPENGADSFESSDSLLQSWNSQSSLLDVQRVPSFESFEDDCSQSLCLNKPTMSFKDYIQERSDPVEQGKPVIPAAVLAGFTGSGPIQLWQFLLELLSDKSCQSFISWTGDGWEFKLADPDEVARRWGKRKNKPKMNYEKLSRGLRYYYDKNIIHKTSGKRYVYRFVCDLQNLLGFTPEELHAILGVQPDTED
In short: as §1

SPDEF = biological target: T6, SPDEF (Homo sapiens, UniProt O95238 1-335)
T6 sequence: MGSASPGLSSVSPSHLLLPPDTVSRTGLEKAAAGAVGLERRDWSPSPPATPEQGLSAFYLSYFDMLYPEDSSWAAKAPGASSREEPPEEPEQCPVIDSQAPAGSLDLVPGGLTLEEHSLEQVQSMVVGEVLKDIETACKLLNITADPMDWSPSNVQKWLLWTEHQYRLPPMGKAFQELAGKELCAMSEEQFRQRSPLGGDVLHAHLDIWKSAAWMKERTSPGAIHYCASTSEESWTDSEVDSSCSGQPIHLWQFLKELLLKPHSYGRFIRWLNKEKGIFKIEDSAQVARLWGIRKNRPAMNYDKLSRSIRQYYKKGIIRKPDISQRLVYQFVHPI
In short: as §1

ETV7 = biological target: T7, ETV7 (Homo sapiens, UniProt Q9Y603 1-341)
T7 sequence: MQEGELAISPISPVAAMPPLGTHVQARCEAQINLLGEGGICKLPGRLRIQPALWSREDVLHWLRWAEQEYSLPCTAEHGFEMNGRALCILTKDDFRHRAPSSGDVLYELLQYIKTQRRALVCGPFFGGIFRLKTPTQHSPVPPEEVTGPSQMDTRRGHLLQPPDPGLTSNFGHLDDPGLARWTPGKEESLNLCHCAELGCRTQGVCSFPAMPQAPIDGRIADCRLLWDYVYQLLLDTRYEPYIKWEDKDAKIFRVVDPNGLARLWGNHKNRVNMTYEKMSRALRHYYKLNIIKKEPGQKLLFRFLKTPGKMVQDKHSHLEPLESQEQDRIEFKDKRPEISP
In short: as §1

ETV3 = biological target: T8, ETV3 (Homo sapiens, UniProt P41162-2 1-143)
T8 sequence: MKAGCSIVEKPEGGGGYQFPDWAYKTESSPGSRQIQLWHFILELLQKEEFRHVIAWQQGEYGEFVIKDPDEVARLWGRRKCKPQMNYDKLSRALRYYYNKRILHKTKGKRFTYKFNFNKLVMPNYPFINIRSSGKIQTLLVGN
In short: as §1

ETV6 = ETV6 (Homo sapiens, UniProt P41212 1-452)
In short: as §1

ETV6, sequence (P41212 whole entry): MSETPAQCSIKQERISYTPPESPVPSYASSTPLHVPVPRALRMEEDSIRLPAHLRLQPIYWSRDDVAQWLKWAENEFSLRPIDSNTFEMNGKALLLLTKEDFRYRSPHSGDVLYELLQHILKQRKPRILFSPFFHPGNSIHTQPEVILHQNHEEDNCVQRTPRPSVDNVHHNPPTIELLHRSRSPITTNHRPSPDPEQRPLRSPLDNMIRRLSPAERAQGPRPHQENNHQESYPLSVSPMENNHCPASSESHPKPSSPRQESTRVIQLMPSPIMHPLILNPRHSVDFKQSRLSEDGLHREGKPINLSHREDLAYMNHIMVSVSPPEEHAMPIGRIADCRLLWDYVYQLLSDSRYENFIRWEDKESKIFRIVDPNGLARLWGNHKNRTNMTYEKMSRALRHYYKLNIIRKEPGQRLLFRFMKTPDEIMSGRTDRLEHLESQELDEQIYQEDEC
ETV1, sequence (P50549 whole entry): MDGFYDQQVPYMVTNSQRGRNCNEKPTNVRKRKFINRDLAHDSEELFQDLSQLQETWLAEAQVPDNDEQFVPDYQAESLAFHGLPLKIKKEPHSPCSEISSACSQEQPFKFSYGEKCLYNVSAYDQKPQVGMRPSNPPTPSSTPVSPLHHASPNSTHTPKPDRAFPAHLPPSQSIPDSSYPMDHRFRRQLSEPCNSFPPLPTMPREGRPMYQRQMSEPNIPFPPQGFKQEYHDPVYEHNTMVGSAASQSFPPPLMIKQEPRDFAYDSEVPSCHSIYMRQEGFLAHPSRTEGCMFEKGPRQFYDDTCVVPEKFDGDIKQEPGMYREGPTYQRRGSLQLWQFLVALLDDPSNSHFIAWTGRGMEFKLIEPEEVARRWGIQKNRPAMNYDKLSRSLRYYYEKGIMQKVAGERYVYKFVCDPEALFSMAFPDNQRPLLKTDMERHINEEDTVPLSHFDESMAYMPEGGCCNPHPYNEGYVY

GTTGAC was tested, and the binding signal (ETV2) was 1.07 fold enrichment (6-mer frequency, TF over GST control), the binding signal (ELF3) was 1.09 fold enrichment (6-mer frequency, TF over GST control) and the binding signal (ETV1) was 1.06 fold enrichment (6-mer frequency, TF over GST control). The binding signal (ERF) was 1.43 fold enrichment (6-mer frequency, TF over GST control), the binding signal (ETV3L) was 1.19 fold enrichment (6-mer frequency, TF over GST control) and the binding signal (ETS2) was 1.17 fold enrichment (6-mer frequency, TF over GST control). For the same sequence, the binding signal (SPDEF) was 1.07 fold enrichment (6-mer frequency, TF over GST control), the binding signal (ETV7) was 1.19 fold enrichment (6-mer frequency, TF over GST control) and the binding signal (ETV3) was 1.04 fold enrichment (6-mer frequency, TF over GST control). The binding signal (ETV6) was 1.21 fold enrichment (6-mer frequency, TF over GST control).
